Source: PubChem BioAssay (National Center for Advancing Translational Sciences (NCATS))
NPSR antagonist: antagonists of human neuropeptide S receptor cAMP signaling; Potency, µM (doses to about 38.3 µM), usual class: inhibitors; hit rate 1% among 220,000; CHO-NPSR cells, cAMP TR-FRET, antagonist mode; AID 1461; further: nearly all actives have a fitted effect of over 50% in size
VP16 counter: Gal4-VP16 reporter inhibition counter-screen; Drosophila S2 Gal4-VP16 UAS-luciferase, luminescence, 20 h; Potency, µM (titrated, usually from 53.6 µM), actives largely listed as inhibitors; AID 2546; hit rate 3.5% among 310,000;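 further: Gal4-VP16 expression switched on by copper sulfate through the metallothionein promoter; nearly all actives have a fitted effect of over 50% in size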
B2AR arrestin: agonists driving beta-arrestin recruitment to human beta2-adrenergic receptor | P07550 | Potency, µM (series often up to 46.1 µM), hits mostly activators | hit rate 0.02% among 330,000 | beta-arrestin recruitment to beta2AR, cell-based reporter; further: nearly all actives have a fitted effect of over 65% in size
Target sequence (P07550 whole entry, looked up): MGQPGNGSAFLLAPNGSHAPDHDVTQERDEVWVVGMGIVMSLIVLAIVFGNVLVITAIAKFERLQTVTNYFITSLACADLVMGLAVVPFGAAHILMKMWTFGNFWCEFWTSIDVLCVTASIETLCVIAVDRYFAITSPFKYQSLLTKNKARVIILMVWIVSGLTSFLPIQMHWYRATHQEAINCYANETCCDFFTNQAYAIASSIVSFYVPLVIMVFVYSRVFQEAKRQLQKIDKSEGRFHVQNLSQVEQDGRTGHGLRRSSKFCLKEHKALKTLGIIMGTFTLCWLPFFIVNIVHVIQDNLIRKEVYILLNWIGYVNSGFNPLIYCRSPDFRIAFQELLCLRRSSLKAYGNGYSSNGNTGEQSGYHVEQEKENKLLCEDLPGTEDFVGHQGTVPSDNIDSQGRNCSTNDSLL
RORgamma inh: inhibitors of mouse ROR gamma transcriptional activity | P51450 | Drosophila S2 Gal4-RORgamma UAS-luciferase reporter, 20 h | Potency, µM (doses to about 53.6 µM), hits mostly inhibitors | hit rate 5.4% among 310,000 | AID 2551; further: nearly all actives have a fitted effect of over 60% in size
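A Gal4/UAS one-hybrid system in insect cells: metallothionein-promoter Gal4–ROR gamma fusion plus Photinus luciferase reporter. Copper sulfate 700 uM final, 20 hr ambient incubation, luminescent detection after 10 min with reagent.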
Of the large screens only hits and unclear results are named; the others gave an inactive call. In the library only some 5.7% were active in any assay of this set; here they are far more common. The call rests on the fitted dose curve; in most records, active means well fitted curve in the direction sought with a large enough effect; inconclusive means small, poorly fitted or top-dose-only effect, or another doubt; inactive means no such curve, though single readings can be large; an effect the other way counts as inactive or inconclusive.

Cc1noc(C)c1C(=O)N1CCC2(CCN(Cc3nccs3)CC2)CC1	none (no result: NPSR antagonist, B2AR arrestin)
C=CCn1c(C)cc(C(=O)Cn2nc(C(=O)O)c3ccccc3c2=O)c1C	VP16 counter inconclusive, RORgamma inh 16µM
CC(C)c1ccc(NC(=S)Nc2ccc(OC(F)(F)F)cc2)cc1	VP16 counter 11µM, RORgamma inh 8.9µM
O=[N+]([O-])c1ccc(/C=N/Nc2nc(N3CCCCCC3)nc(N3CCCCCC3)n2)o1	NPSR antagonist 6.3µM, VP16 counter inconclusive, RORgamma inh 11µM
S=c1[nH]nc(-c2ccco2)n1-c1ccccc1Cl	VP16 counter 18µM, RORgamma inh 6.3µM
Cc1ccc(C)c(NC(=S)NNc2ccc(F)cc2F)c1	VP16 counter 3.2µM, B2AR arrestin inconclusive, RORgamma inh inconclusive (no result: NPSR antagonist)
COc1ccc(O[C@H]2C=C[C@@H](c3ccccc3)O[C@H]2COC(=O)CC/C(C)=N\OC[C@@H](O)COCc2ccco2)cc1	none (no result: NPSR antagonist, B2AR arrestin)
Cc1ccsc1/C=C/C(=O)O	none
Cc1ccco1	none (no result: NPSR antagonist, B2AR arrestin)
COc1ccc(C(=O)Nc2ccc(NC(=O)c3cccs3)cn2)cc1	RORgamma inh 0.22µM (no result: NPSR antagonist)
CCNc1ncc2nc(-c3ccc(F)cc3)c(=O)n(C)c2n1	none (no result: NPSR antagonist, B2AR arrestin)
CCN1CCN(Cc2c(O)ccc3c2O/C(=C\c2ccc(C)cc2)C3=O)CC1	NPSR antagonist 10µM, VP16 counter inconclusive
COc1ccc(CNc2ccnc(-c3ccccc3Cl)n2)c(OC)c1	none (no result: NPSR antagonist, B2AR arrestin)
CCOc1ccc(-c2cc(CCCC(=O)Nc3cccc(OC)c3)no2)cc1	VP16 counter inconclusive, RORgamma inh 0.126µM
CCOc1cccc(-c2c(C(=O)N/N=C/c3ccco3)nnn2-c2nonc2N)c1	VP16 counter 25.1µM, RORgamma inh 11.2µM (no result: NPSR antagonist)
CC(C)(C)CC(C)(C)c1ccc(O)c(CN2CCN(CCC#N)CC2)c1	RORgamma inh 25µM
COC(=O)Nc1ccc(S(=O)(=O)Nc2cccc3ccccc23)cc1	VP16 counter 18µM, RORgamma inh inconclusive
COc1ccc(C(=O)NNC(=S)NC(=O)c2cc(-c3ccccc3)nc3ccccc23)cc1	VP16 counter inconclusive, RORgamma inh 10µM
CCOC(=O)C(CCc1ccccc1)NC(C)C(=O)N1Cc2cc(OC)c(OC)cc2CC1C(=O)O (stereo unspecified)	none (no result: NPSR antagonist, B2AR arrestin)
CCCOC(=O)N[C@@H]1C(=O)N2C(C(=O)OCCC)=C(C)CS[C@H]12	none (no result: NPSR antagonist)
COc1ncc2nc(-c3ccccc3)c(=O)n(C)c2n1	none (no result: NPSR antagonist, B2AR arrestin)
COc1ccc(C2C=C(C34CC5CC(CC(C5)C3)C4)NC(=S)N2)cc1OC (stereo unspecified)	VP16 counter 1.6µM, RORgamma inh 1.3µM
CCOC(=O)C1=C(NC(=S)NC(=O)c2ccccc2)c2ccccc2CC1(C)CC (stereo unspecified)	VP16 counter 7.1µM, RORgamma inh 6.3µM
O=C(N/N=C/c1ccc(Br)s1)c1ccccn1	VP16 counter 3.98µM, RORgamma inh inconclusive
CCS(=O)(=O)Nc1cc(-c2nc3cccnc3s2)ccc1C	none
O=c1c(-c2ccc(Cl)cc2)nc2cnc(Nc3ccccc3)nc2n1C[C@H]1CCCO1	none (no result: NPSR antagonist, B2AR arrestin)
Cc1ccccc1C(=O)Nc1cc(S(=O)(=O)N2CCCCC2)ccc1N1CCN(C)CC1	none
O=C(Cc1ccccc1)Nc1nc(=O)c2ccccc2s1	NPSR antagonist inconclusive, VP16 counter 4.47µM, RORgamma inh inconclusive
CN(C)c1nc(NCc2ccccc2)nc(N/N=C/c2ccc(Cl)cc2Cl)n1	RORgamma inh 2.24µM
O=C(/C=C/c1ccco1)NC(=S)Nc1ccc(N2CCOCC2)c(Cl)c1	RORgamma inh 1.8µM
CCc1ccc(OCC(=O)Nc2ccc(S(=O)(=O)Nc3ccccn3)cc2)cc1	none (no result: NPSR antagonist)
Cc1cc(C)n(Cc2n[nH]c(=S)n2Cc2ccccc2)n1	VP16 counter inconclusive, RORgamma inh 11.2µM
c1ccc(C2Oc3ccccc3C3CC(c4cccs4)=NN32)cc1 (stereo unspecified)	VP16 counter inconclusive, RORgamma inh inconclusive
Cc1nc(NCCO)c2nc(-c3ccccc3)n(CCCN(C)C)c2n1	none (no result: NPSR antagonist, B2AR arrestin)
O=C(CCc1ccc(O)c(O)c1)NNC(=S)Nc1ccc(Br)cc1Cl	VP16 counter inconclusive, RORgamma inh 11.2µM
Cn1c(C2CCCCC2)nc2ccccc21	VP16 counter inconclusive, RORgamma inh 11µM (no result: NPSR antagonist)
Cc1ccc(CN2CCN(Cc3cccc4nccnc34)CC2CCO)cc1 (stereo unspecified)	none
COc1ccc2c(c1)C(=O)[C@@H](OC(=O)NCCOc1ccccc1)[C@H](c1ccc(OC)c(Br)c1)O2	none (no result: NPSR antagonist, B2AR arrestin)
C=CCc1cccc(/C=N/NC(=O)C[n+]2ccccc2)c1O	RORgamma inh inconclusive (no result: NPSR antagonist)
O=C(Nc1ccc(Cl)cc1)N(CCCN1CCOCC1)Cc1cccs1	none
Cc1ccc(C(=O)NC(=S)NCc2cccnc2)cc1C	VP16 counter inconclusive, RORgamma inh 12.6µM
CN(C(=O)COC(=O)CNC(=O)c1ccc(C(C)(C)C)cc1)c1c(N)n(Cc2ccccc2)c(=O)[nH]c1=O	none (no result: NPSR antagonist, VP16 counter, RORgamma inh)
O=[N+]([O-])c1cc2oc3c(c2c(C=NCc2ccccc2)c1O)CCCC3	NPSR antagonist 10µM
O=c1[nH]c(COc2ccccc2)nc2ccccc12	none (no result: NPSR antagonist)
CCn1c(CCCNC(=O)c2cccs2)nc2ccccc21	none
Cc1cnc(SCCc2ccncc2)nc1C	VP16 counter inconclusive, RORgamma inh 13µM
Cc1oc(-c2cccs2)nc1CNC[C@H]1O[C@@H](n2cnc3c(N)ncnc32)[C@H](O)[C@@H]1O	none (no result: NPSR antagonist, VP16 counter, RORgamma inh)
Cc1noc(C)c1C(=O)N1CCC[C@@]2(CCN(Cc3cc(C(F)(F)F)cc(C(F)(F)F)c3)C2)C1	none (no result: NPSR antagonist, B2AR arrestin)
COc1cc(CN2CCc3ccccc3C2)ccc1O	NPSR antagonist inconclusive, VP16 counter 3.5µM, RORgamma inh 5.6µM
CN(Cc1ccco1)c1ncncc1-c1cccnc1	none (no result: NPSR antagonist, B2AR arrestin)
C=CCn1c(-c2csc3c2CCC(C)C3)n[nH]c1=S (stereo unspecified)	VP16 counter 2.5µM, RORgamma inh 1.4µM
O=C(c1ccccc1)N1CCN(C2CCCCCC2)CC1	none
COCOc1cc(OC)ccc1C(=O)/C=C/c1cccc(C(F)(F)F)c1	none (no result: NPSR antagonist, B2AR arrestin)
O=C(Nc1ccc(NC(=O)c2ccco2)nc1)c1ccco1	RORgamma inh 7.94µM
Cc1ccc(S(=O)(=O)N2[C@@H](c3cccc(Cl)c3)C(C(=O)O)=CC[C@H]2c2ccc3c(c2)OCO3)cc1	none (no result: NPSR antagonist, VP16 counter, RORgamma inh)
Cc1ccc(N(CC(=O)NCc2ccco2)C(=O)CCC(=O)Nc2ccccn2)c(C)c1	none (no result: NPSR antagonist)
CCC(=O)Nc1ccc(-c2cc(-c3ccccc3)nc(-c3ccc(NC(=O)CC)cc3)n2)cc1	VP16 counter 7.1µM, RORgamma inh 8.9µM
CC(=O)c1ccc(-c2ccc(-c3cc(=O)oc4c(C(C)C)ccc(C)c34)cc2)cc1	VP16 counter 11µM, RORgamma inh inconclusive (no result: NPSR antagonist)
C=CCNC(=S)Nc1ccccc1	VP16 counter inconclusive
O=C(CSC(=S)N1CCOCC1)Nc1nc(=O)c2ccccc2s1	VP16 counter 10µM, RORgamma inh 12.6µM
C=CCn1c(CSCc2ccccc2)nnc1SCC(=O)N1CCN(c2ccccc2)CC1	NPSR antagonist inconclusive, VP16 counter inconclusive, RORgamma inh 28µM
S=c1[nH]c2ccccc2n2cccc12	VP16 counter 5.6µM, RORgamma inh 0.89µM
COc1ccc(N(C(=O)CNC(=O)c2ccco2)C(C(=O)NCC2CCCO2)c2ccccc2)cc1 (stereo unspecified)	none (no result: NPSR antagonist)
CCCn1c(NC(=O)C2CCN(C(=O)c3ccccc3C)CC2)nc2ccccc21	none (no result: NPSR antagonist, VP16 counter, RORgamma inh)
Cc1noc2ncnc(N3CCCC3)c12	none
CC1=NN(c2nc(-c3ccc(F)cc3)cs2)C(=O)C1	RORgamma inh 12.6µM
